RECQ1 helicase: RECQ1 (human) helicase inhibition; P46063; Potency, µM (series often up to 57.3 µM), inactives show at the top dose activity, negative = inhibition, usual class: inhibitors; RECQ1 DNA unwinding, red fluorescence kinetic read; hit rate 0.54% among 240,000; AID 2549;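 note: plate controls were vehicle for no effect and no enzyme for full effect; nearly all actives have a fitted effect of over 30% in size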
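RECQ1T1 50 nM; forked duplex (20 bp + 30-nt ss tails) 200 nM, ATP 2 mM final; pH 8.0, 2 mM MgCl2, 2.5 ug/ml poly(dI-dC); 15 min compound preincubation; discontinuous kinetic read over 2 h at RT.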
JMJD2E inh: inhibitors of human JMJD2E histone demethylase. B2RXH2. JMJD2E catalytic domain, FDH-coupled NADH fluorescence (FDH is formaldehyde dehydrogenase). Potency, µM (highest dose often 57.1 µM), for the others: at the top dose activity change, negative = inhibition, most hits filed as inhibitors. hit rate 1.6% among 230,000. AID 2147; active = well fitted inhibition curve with a large enough effect, not every such curve was filed as active; inconclusive = small, poorly fitted or top-dose-only effect, or another doubt; inactive = no such curve, though single readings can be large or run the other way;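 note: 0% = wells with enzyme and -100% = buffer wells without enzyme; nearly all actives have a fitted effect of over 50% in size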
Target sequence (B2RXH2 1-337 limits assumed): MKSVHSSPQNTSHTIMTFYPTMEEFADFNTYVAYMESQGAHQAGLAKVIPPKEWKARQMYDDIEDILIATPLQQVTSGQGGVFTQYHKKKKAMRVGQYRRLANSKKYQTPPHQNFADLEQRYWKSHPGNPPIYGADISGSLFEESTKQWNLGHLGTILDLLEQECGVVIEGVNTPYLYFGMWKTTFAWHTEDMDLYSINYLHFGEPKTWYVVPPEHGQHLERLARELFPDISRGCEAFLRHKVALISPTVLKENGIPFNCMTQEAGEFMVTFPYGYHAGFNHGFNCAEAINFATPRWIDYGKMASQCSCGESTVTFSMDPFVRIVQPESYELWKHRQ
GCN5L2 inh: inhibitors of human GCN5L2 histone acetyltransferase. Q92830. GCN5L2 HAT assay, ThioGlo1 CoA-SH fluorescence. Potency, µM (doses to about 58.9 µM), without a hit: top-dose activity change, negative = inhibition, usual class: inhibitors. hit rate 0.21% among 390,000
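GCN5L2 (20nM final) in 50mM HEPES, 0.1mM EDTA pH 7.5, 0.01% Tween-20 was preincubated 15 min at room temperature with compound, then given ThioGlo1 (50uM), H3(1-25) peptide (75uM) and acetyl-CoA (70uM); CoA-thiol fluorescence (Ex340/Em540) was read at 0 and 20 min.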
TDP1 inh: blocks human tyrosyl-DNA phosphodiesterase 1 | recombinant TDP1, AlphaScreen DNA substrate cleavage | Potency, µM (series often up to 130 µM), for the others: at the top dose activity change, negative = inhibition, actives largely listed as inhibitors | Q9NUW8 | hit rate 0.28% among 350,000; note: nearly all actives have a fitted effect of over 40% in size
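AlphaScreen read-out: signal falls as enzyme removes the 3' tyrosine-FITC from a 5'-biotinylated DNA oligo (15 nM, 5 min, RT). Enzyme was E. coli-made recombinant Tdp1 at 1 nM, exposed to compound for 15 min beforehand; beads 10 ug/ml, 10 min.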
BLM inh: inhibitors of human Bloom syndrome helicase BLM; P54132; recombinant BLM DNA unwinding, fluorescence dequenching; Potency, µM (doses to about 56.1 µM), for inactives: top-dose activity change, negative = inhibition, hits mostly inhibitors; hit rate 0.2% among 350,000;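 note: plate controls were vehicle for no effect and no enzyme for full effect; nearly all actives have a fitted effect of over 35% in size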
APEX1 inh: blocks human APE1 abasic DNA cleavage. Potency, µM (doses to about 65.8 µM), for inactives: at the highest dose activity change, negative = inhibition, actives largely listed as inhibitors. P27695. hit rate 0.35% among 350,000. AID 2517. recombinant APE1, TAMRA/BHQ-2 abasic DNA cleavage fluorescence;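 note: plate controls were vehicle for no effect and reference inhibitor for full effect; nearly all actives have a fitted effect of over 55% in size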
Target sequence (P27695 whole entry, looked up): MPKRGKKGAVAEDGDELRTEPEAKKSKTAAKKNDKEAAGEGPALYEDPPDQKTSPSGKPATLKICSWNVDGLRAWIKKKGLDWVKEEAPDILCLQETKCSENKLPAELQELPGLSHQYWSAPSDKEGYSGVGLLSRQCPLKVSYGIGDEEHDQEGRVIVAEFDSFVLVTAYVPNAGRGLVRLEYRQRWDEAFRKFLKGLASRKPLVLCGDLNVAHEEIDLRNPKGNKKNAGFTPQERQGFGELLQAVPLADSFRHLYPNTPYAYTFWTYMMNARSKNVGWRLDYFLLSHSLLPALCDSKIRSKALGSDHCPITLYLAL
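Endonuclease cleavage of a quenched abasic-site DNA duplex (50 nM) by APE1 (0.75 nM) was tracked by TAMRA dequenching. Compounds were preincubated with enzyme 15 min at room temperature; data normalized to buffer-only and DMSO wells plus NSC13755 control.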
The depositor's hits bear a star; i = inactive; u = inconclusive; x = no result shown; ! = not active in a repeat; [ ] = remark or other dose. This is one part of a sample in which hits are shown more often than they occur. Unless noted, calls come from the whole dose curve; as a rule, active = well fitted curve in the direction sought with a large enough effect; inconclusive = small, poorly fitted or top-dose-only effect, or another doubt; inactive = no such curve, though single readings can be large; an effect the other way counts as inactive or inconclusive. Unless noted, % is set by controls: 0 for no effect and ±100 for the full control effect; potency is the fitted concentration of half-maximal effect.

SMILES	RECQ1 helicase	JMJD2E inh	GCN5L2 inh	TDP1 inh	BLM inh	APEX1 inh
N#Cc1c(-c2ccncc2)c2c([nH]c1=S)CCCC2	1%	-26%	u	6%	0%	3%
Cc1c(C(=O)N2CCCCC2C)sc2ncnc(N3CCc4ccccc4C3)c12 (stereo unspecified)	-13%	-14%	-16%	1%	-13%	3%
NC(=O)c1ccc(NC(=O)COC(=O)/C=C/c2ccc(Br)o2)cc1	x	x	u	5.6µM*	x	-66%
O=C(Nc1nc(Nc2cc(F)cc(F)c2)nc(NC2CCCC2)n1)OCc1ccccc1	x	x	x	1%	x	x
O=C(Oc1c(CN2CCOCC2)cc(Cl)c2cccnc12)c1ccc(F)cc1	3%	2%	-3%	4%	-3%	1%
COc1cccc(/C=N/NC(=O)c2ccoc2C)c1O	-15%	14µM*	-5%	7%	-8%	2%
COc1cccc(/C=N/Nc2ncnc3scc(-c4ccccc4)c23)c1O	-28%	14µM*	-13%	10%	-5%	6%
c1nc2nc(Nc3ccc(N4CCOCC4)cc3)nc(NC3CCCCC3)c2[nH]1	-19%	x	-12%	25%	-10%	-5%
CC1=CC(C)(C)Nc2ccc(OC(=O)CN3C(=O)c4cccc5cccc(c45)C3=O)cc21	-9%	13µM*	u	8%	-15%	20%
O=C(Nc1ccc(S(=O)(=O)NCc2ccco2)cc1)c1ccc(F)cc1	x	x	-8%	56µM*	-4%	-26%
COc1ccc(-c2nc3ccccc3n2Cc2ccccc2)cc1COc1ccc(NC(C)=O)cc1	x	x	x	-2%	x	x
N#Cc1ccc(/C=N/NC(=S)Nc2ccc(S(=O)(=O)N3CCOCC3)cc2)cc1	21%	-2%	1%	x	-8%	-9%
COc1cc([N+](=O)[O-])cc(/C=N/NC(=O)C(C)Nc2cccc(C)c2)c1O (stereo unspecified)	-7%	3.2µM*	31%	1%	-3%	8%
Cc1c(C(=O)NCc2ccc3c(c2)OCO3)oc2ccc(S(=O)(=O)N3CCCCC3)cc12	-4%	u	3%	-2%	-7%	-7%
c1cncc(-c2ccc3ncnc(NC4CCNCC4)c3c2)c1	8%	x	-14%	x	38%	1%
CCn1c2ccccc2c2cc(CN3CCN(Cc4cc(OC)ccc4O)CC3)ccc21	-5%	18µM*	-2%	7%	-4%	-4%
O=C(NCC1CCCO1)C(=O)N/N=C/c1ccc(O)c(Cl)c1 (stereo unspecified)	-6%	5%	-18%	3%	-1%	2%
C/C(=N\NC(=O)c1cc(O)cc(O)c1)c1ccc(NC(=O)Cc2ccccc2)cc1	x	x	u	1.8µM*	-26%	1.3µM*
COc1ccc(N2C=C3C(=O)C(C)(OC(=O)CCc4ccccc4)C(=O)C=C3C=C2c2ccc(C#N)cc2)cc1 (stereo unspecified)	-4%	20µM*!	-18%	19%[12.3 µM]	-1%[12.4 µM]	-1%[12.4 µM]
O=c1c2c3c(sc2n(CCN2CCCC2)c(=O)n1Cc1ccco1)CCCCC3	-3%	-4%	2%	12%	6%	2%
CCOC(=O)N1CCN(Cc2ccccn2)CC1	i	u	x	1%	4%	3%
Cn1cncc1CNc1ncnc2ccc(-c3ccc4c(c3)OCO4)cc12	x	x	x	5%	x	x
CCOC(=O)c1c(-c2ccc(F)cc2)csc1NC(=O)CCN1CCOCC1	-1%	25µM*	-7%	x	-2%	16%
O=c1[nH]c(/C=C/c2ccccc2F)nc2ccccc12	x	x	-4%	45µM*	-12%	-10%
O=C1CCCC2=C1C1(CCCC1)N=C(Nc1nc3cc(Cl)ccc3o1)N2	x	x	x	0%	x	x
SMILES	RECQ1 helicase	JMJD2E inh	GCN5L2 inh	TDP1 inh	BLM inh	APEX1 inh
CSc1nc(C)cc(OCC(=O)N/N=C/c2ccccc2O)n1	-6%	25µM*	25%	4%	3%	8%
Cc1ccccc1OC(=O)n1c(=S)oc2cc(Cl)ccc21	i	28µM*	-24%	7%	4%	1%
CC12C(=O)N(c3nccs3)C(=O)C1C1C=CC2C1 (stereo unspecified)	-20%	5%	-24%	22µM*	-5%	10µM*
O=S(=O)(c1ccc(NC(=S)N/N=C/c2ccc(O)c(O)c2)cc1)N1CCOCC1	u	13µM*	-13%	6%	-19%	13µM*
O=S(=O)(c1ccc2c(c1)OCCO2)N1CCN(S(=O)(=O)c2cc(F)c(F)cc2F)CC1	x	x	x	0%	x	x
Cc1ccc(C)c(-n2c3nc(=O)[nH]c(=O)c-3cc3cc([N+](=O)[O-])ccc32)c1	0%	0%	-7%	-1%	20µM*	4%
CCc1cc2c(cc3c(=O)n(CC(=O)N4CCCCC4)nc(CC)n32)s1	x	x	-5%	5%	-2%	x
CCOc1ccc(/C=C2/SC(=S)N(CCC(=O)Nc3ccc(C(=O)O)cc3)C2=O)cc1	x	x	-6%	10µM*	-27%	7.5µM*
Cc1ccc(NC(=O)c2ccc3nc[nH]c3c2)nc1	x	x	1%	35µM*	0%	-42%
COc1ccccc1-c1cncnc1-n1ccnc1	-7%	u	-10%	22µM*	2%	0%
COc1ccc(NC(=O)CN(C)C(=O)c2cc3c(s2)CCCCC3)cc1	x	x	-2%	5%	0%	-9%
Cc1ccc(/C=N/N2C(=S)SC(C)(C)C2N(O)C(=O)Nc2ccc([N+](=O)[O-])cc2)cc1 (stereo unspecified)	32µM*	-4%	-7%	7%	-8%	10%
O=C(O)c1cccnc1C(=O)O	-3%	2µM*	3%	4%[56.1 µM]	-11%	51%
Cc1nc2ccccc2n1CC(O)COCC1CC=CCC1 (stereo unspecified)	12%	7%	-5%	7%	-1%	1%
O=C1OC(c2ccccc2)=N/C1=C\C=C\c1ccco1	u	-13%	25µM*	45µM*	-4%	u
CN(C)c1cc(-c2cccc(NS(C)(=O)=O)c2)ncn1	-7%	x	-14%	x	-4%	-8%
CN(C)CCCn1cc(C2=C(c3c[nH]c4ccccc34)C(=O)NC2=O)c2ccccc21	28µM*!	-16%	-10%	21%	-14%	-10%
COc1ccc(-c2nn(C)c3sc(C(=O)NCc4ccco4)cc23)cc1OC	-18%	u	-8%	7%	0%	5%
CCOC(=O)/C(C)=N/NC(C)=O	i	2%	x	5%	4%	-2%
O=C(O)c1ccc(N=N/C(=N\Nc2ccc(C(=O)O)cc2)c2ccccc2)cc1	x	x	-2%	-4%	x	-11%
CCCCC(=NCCc1c(C)[nH]c2ccc(OC)cc12)C1=C(O)CC(c2ccccc2)CC1=O (stereo unspecified)	-5%	25µM*	-12%	6%	-15%	-6%
O=C(NCCc1ccccc1)C(=O)c1c(-c2ccccc2)cc2ccccn12	-12%	24%	-2%	3%	-4%	24%
